Results from the supplement of paper PMC4466140.

What was measured:
Assay in all cases: SPOT peptide array binding signal intensity (averaged, normalized) (arbitrary units (background-subtracted, floor 0; scale differs between SH3 domains)); higher = stronger binding of the SH3 domain to the peptide
AgAbp1 = target: AgAbp1
Summary of the method: (§1)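 Cellulose membranes carried synthetic 15-mer peptides with cysteines swapped for serines. These were incubated overnight at 4°C with 10 μg/ml of GST-fused SH3 domains from four yeast species in TBS-based blocking buffer. Binding signal, detected with anti-GST antibody and quantified in Genespotter, is the normalized, background-subtracted spot intensity averaged over replicates, in arbitrary units specific to each domain.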

AgBbc1 = target: AgBbc1
Summary of the method: as §1

AgBem1-D1 = target: AgBem1-D1
Summary of the method: as §1

AgBzz1-D1 = target: AgBzz1-D1
Summary of the method: as §1

AgBzz1-D2 = target: AgBzz1-D2
Summary of the method: as §1

AgCyk3 = target: AgCyk3
Summary of the method: as §1

AgFus1 = target: AgFus1
Summary of the method: as §1

AgHof1 = target: AgHof1
Summary of the method: as §1

AgHse1 = target: AgHse1
Summary of the method: as §1

AgLsb1 = target: AgLsb1
Summary of the method: as §1

AgLsb4 = target: AgLsb4
Summary of the method: as §1

AgMyo5 = target: AgMyo5
Summary of the method: as §1

AgNbp2 = target: AgNbp2
Summary of the method: as §1

AgRvs167 = target: AgRvs167
Summary of the method: as §1

AgSho1 = target: AgSho1
Summary of the method: as §1

AgSla1-D1-D2 = target: AgSla1-D1-D2
Summary of the method: as §1

AgSla1-D3 = target: AgSla1-D3
Summary of the method: as §1

CaAbp1-D1 = target: CaAbp1-D1
Summary of the method: as §1

CaAbp1-D2 = target: CaAbp1-D2
Summary of the method: as §1

CaBbc1 = target: CaBbc1
Summary of the method: as §1

CaBem1-D1 = target: CaBem1-D1
Summary of the method: as §1

CaBzz1-D1 = target: CaBzz1-D1
Summary of the method: as §1

CaBzz1-D2 = target: CaBzz1-D2
Summary of the method: as §1

CaCyk3 = target: CaCyk3
Summary of the method: as §1

CaFus1 = target: CaFus1
Summary of the method: as §1

CaHof1 = target: CaHof1
Summary of the method: as §1

CaHse1 = target: CaHse1
Summary of the method: as §1

CaLsb1 = target: CaLsb1
Summary of the method: as §1

CaLsb4 = target: CaLsb4
Summary of the method: as §1

CaMyo5 = target: CaMyo5
Summary of the method: as §1

CaNbp2 = target: CaNbp2
Summary of the method: as §1

CaRvs167 = target: CaRvs167
Summary of the method: as §1

CaRvs167-3 = target: CaRvs167-3
Summary of the method: as §1

CaSho1 = target: CaSho1
Summary of the method: as §1

CaSla1-D1-D2 = target: CaSla1-D1-D2
Summary of the method: as §1

CaSla1-D3 = target: CaSla1-D3
Summary of the method: as §1

ScAbp1 = target: ScAbp1
Summary of the method: as §1

ScBbc1 = target: ScBbc1
Summary of the method: as §1

ScBem1-D1 = target: ScBem1-D1
Summary of the method: as §1

ScBzz1-D1 = target: ScBzz1-D1
Summary of the method: as §1

ScBzz1-D2 = target: ScBzz1-D2
Summary of the method: as §1

ScCyk3 = target: ScCyk3
Summary of the method: as §1

ScFus1 = target: ScFus1
Summary of the method: as §1

ScHof1 = target: ScHof1
Summary of the method: as §1

ScHse1 = target: ScHse1
Summary of the method: as §1

ScLsb1 = target: ScLsb1
Summary of the method: as §1

ScLsb2 = target: ScLsb2
Summary of the method: as §1

ScLsb3 = target: ScLsb3
Summary of the method: as §1

ScLsb4 = target: ScLsb4
Summary of the method: as §1

ScMyo3 = target: ScMyo3
Summary of the method: as §1

ScMyo5 = target: ScMyo5
Summary of the method: as §1

ScNbp2 = target: ScNbp2
Summary of the method: as §1

ScPex13 = target: ScPex13
Summary of the method: as §1

ScRvs167 = target: ScRvs167
Summary of the method: as §1

ScSho1 = target: ScSho1
Summary of the method: as §1

ScSla1-D1-D2 = target: ScSla1-D1-D2
Summary of the method: as §1

ScSla1-D3 = target: ScSla1-D3
Summary of the method: as §1

SpAbp1-D1 = target: SpAbp1-D1
Summary of the method: as §1

SpBbc1 = target: SpBbc1
Summary of the method: as §1

SpBzz1-D1 = target: SpBzz1-D1
Summary of the method: as §1

SpBzz1-D2 = target: SpBzz1-D2
Summary of the method: as §1

SpCyk3 = target: SpCyk3
Summary of the method: as §1

SpHof1 = target: SpHof1
Summary of the method: as §1

SpHof1-2 = target: SpHof1-2
Summary of the method: as §1

SpHof1-3 = target: SpHof1-3
Summary of the method: as §1

SpHse1 = target: SpHse1
Summary of the method: as §1

SpLsb1 = target: SpLsb1
Summary of the method: as §1

SpLsb4 = target: SpLsb4
Summary of the method: as §1

SpMyo1 = target: SpMyo1
Summary of the method: as §1

SpNbp2 = target: SpNbp2
Summary of the method: as §1

SpPex13 = target: SpPex13
Summary of the method: as §1

SpRvs167 = target: SpRvs167
Summary of the method: as §1

SpSla1-D1-D2 = target: SpSla1-D1-D2
Summary of the method: as §1

SpSla1-D3 = target: SpSla1-D3
Summary of the method: as §1

TKRKRPARLIFYDSK
SPOT peptide array binding signal intensity (AgAbp1): 113
SPOT peptide array binding signal intensity (AgBbc1): 40.2
SPOT peptide array binding signal intensity (AgBem1-D1): 82
SPOT peptide array binding signal intensity (AgBzz1-D1): 26
SPOT peptide array binding signal intensity (AgBzz1-D2): 20
SPOT peptide array binding signal intensity (AgCyk3): 13.5
SPOT peptide array binding signal intensity (AgFus1): 436
SPOT peptide array binding signal intensity (AgHof1): 20.5
SPOT peptide array binding signal intensity (AgHse1): 696
SPOT peptide array binding signal intensity (AgLsb1): 3.5
SPOT peptide array binding signal intensity (AgLsb4): 122
SPOT peptide array binding signal intensity (AgMyo5): ≤ 0
SPOT peptide array binding signal intensity (AgNbp2): 236
SPOT peptide array binding signal intensity (AgRvs167): 3.67
SPOT peptide array binding signal intensity (AgSho1): 94.5
SPOT peptide array binding signal intensity (AgSla1-D1-D2): 1050
SPOT peptide array binding signal intensity (AgSla1-D3): 1.25
SPOT peptide array binding signal intensity (CaAbp1-D1): 717
SPOT peptide array binding signal intensity (CaAbp1-D2): 662
SPOT peptide array binding signal intensity (CaBbc1): 66.5
SPOT peptide array binding signal intensity (CaBem1-D1): 16
SPOT peptide array binding signal intensity (CaBzz1-D1): 108
SPOT peptide array binding signal intensity (CaBzz1-D2): 40.2
SPOT peptide array binding signal intensity (CaCyk3): 119
SPOT peptide array binding signal intensity (CaFus1): 876
SPOT peptide array binding signal intensity (CaHof1): 1.5
SPOT peptide array binding signal intensity (CaHse1): 36.8
SPOT peptide array binding signal intensity (CaLsb1): 1.5
SPOT peptide array binding signal intensity (CaLsb4): 85
SPOT peptide array binding signal intensity (CaMyo5): 3.5
SPOT peptide array binding signal intensity (CaNbp2): 450
SPOT peptide array binding signal intensity (CaRvs167): 19.8
SPOT peptide array binding signal intensity (CaRvs167-3): 240
SPOT peptide array binding signal intensity (CaSho1): 605
SPOT peptide array binding signal intensity (CaSla1-D1-D2): 1
SPOT peptide array binding signal intensity (CaSla1-D3): 25
SPOT peptide array binding signal intensity (ScAbp1): 26
SPOT peptide array binding signal intensity (ScBbc1): 22
SPOT peptide array binding signal intensity (ScBem1-D1): 22.5
SPOT peptide array binding signal intensity (ScBzz1-D1): 12
SPOT peptide array binding signal intensity (ScBzz1-D2): 22
SPOT peptide array binding signal intensity (ScCyk3): 62
SPOT peptide array binding signal intensity (ScFus1): 354
SPOT peptide array binding signal intensity (ScHof1): 0.5
SPOT peptide array binding signal intensity (ScHse1): 1060
SPOT peptide array binding signal intensity (ScLsb1): 5.5
SPOT peptide array binding signal intensity (ScLsb2): 5
SPOT peptide array binding signal intensity (ScLsb3): 239
SPOT peptide array binding signal intensity (ScLsb4): 13
SPOT peptide array binding signal intensity (ScMyo3): 2.5
SPOT peptide array binding signal intensity (ScMyo5): 3
SPOT peptide array binding signal intensity (ScNbp2): 975
SPOT peptide array binding signal intensity (ScPex13): 3.5
SPOT peptide array binding signal intensity (ScRvs167): 23.8
SPOT peptide array binding signal intensity (ScSho1): 382
SPOT peptide array binding signal intensity (ScSla1-D1-D2): 198
SPOT peptide array binding signal intensity (ScSla1-D3): 13.2
SPOT peptide array binding signal intensity (SpAbp1-D1): 190
SPOT peptide array binding signal intensity (SpBbc1): 3
SPOT peptide array binding signal intensity (SpBzz1-D1): 77.5
SPOT peptide array binding signal intensity (SpBzz1-D2): 0.75
SPOT peptide array binding signal intensity (SpCyk3): 8
SPOT peptide array binding signal intensity (SpHof1): 172
SPOT peptide array binding signal intensity (SpHof1-2): 27.5
SPOT peptide array binding signal intensity (SpHof1-3): 380
SPOT peptide array binding signal intensity (SpHse1): 299
SPOT peptide array binding signal intensity (SpLsb1): 4
SPOT peptide array binding signal intensity (SpLsb4): 205
SPOT peptide array binding signal intensity (SpMyo1): 4.25
SPOT peptide array binding signal intensity (SpNbp2): 584
SPOT peptide array binding signal intensity (SpPex13): 11
SPOT peptide array binding signal intensity (SpRvs167): 4.33
SPOT peptide array binding signal intensity (SpSla1-D1-D2): 4
SPOT peptide array binding signal intensity (SpSla1-D3): 7
